# Key:
# Test in all cases: PBM binding z-score (relative to random genomic background probes); higher = stronger binding; sequences stand for … in GC…GCGATTGACAGCGTAGAATGAAGG
# [1] = system: FXR:RXRa (NR concentration 270 nM, RXRa partner concentration 90 nM)
# Outline: (§1)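 On custom Agilent 4×180K arrays, double-stranded probes with 34-nt variable regions carried direct-repeat seeds, single-nucleotide variants, half-site ablations or random human genomic background. Ligand-free nuclear receptor dimers were applied for 1 h, and binding was read with antibodies against each partner (one per run). Binding z-scores come from regression-normalized fluorescence, with the random background probes as reference.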
# [2] = system: LXRa:RXRa (NR concentration 270 nM, RXRa partner concentration 90 nM)
# Outline: as §1
# [3] = system: LXRa homodimer (NR concentration 270 nM)
# Outline: as §1
# [4] = system: LXRb:RXRa (NR concentration 270 nM, RXRa partner concentration 90 nM)
# Outline: as §1
# [5] = system: LXRb homodimer (NR concentration 270 nM)
# Outline: as §1
# [6] = system: PPARg:RXRa (NR concentration 180 nM, RXRa partner concentration 90 nM)
# Outline: as §1
# [7] = system: PPARg:RXRa 270nM:90nM, anti-RXR (NR concentration 270 nM, RXRa partner concentration 90 nM)
# Outline: as §1
# [8] = system: PPARg:RXRa 30nM:10nM, anti-RXR (NR concentration 30 nM, RXRa partner concentration 10 nM)
# Outline: as §1
# [9] = system: PPARg:RXRa 90nM:30nM, anti-RXR (NR concentration 90 nM, RXRa partner concentration 30 nM)
# Outline: as §1
# [10] = system: PPARg:RXRa DBDmut IVT, anti-RXR (DBD mutation: RXRa K156A/R161A, NR concentration 270 nM, RXRa partner concentration 90 nM)
# Outline: as §1
# [11] = system: PPARg:RXRa IVT, anti-PPARg (NR concentration 270 nM, RXRa partner concentration 90 nM)
# Outline: as §1
# [12] = system: PPARg DBDmut:RXRa IVT, anti-PPARg (DBD mutation: PPARg1 K132A/R137A, NR concentration 270 nM, RXRa partner concentration 90 nM)
# Outline: as §1
# [13] = system: PPARg DBDmut IVT, anti-PPARg (DBD mutation: PPARg1 K132A/R137A, NR concentration 270 nM)
# Outline: as §1
# [14] = system: PPARg homodimer (NR concentration 180 nM)
# Outline: as §1
# [15] = system: PXR:RXRa (NR concentration 270 nM, RXRa partner concentration 90 nM)
# Outline: as §1
# [16] = system: PXR homodimer (NR concentration 270 nM)
# Outline: as §1
# [17] = system: RARa:RXR (NR concentration 270 nM, RXRa partner concentration 90 nM)
# Outline: as §1
# [18] = system: RARa homodimer (NR concentration 270 nM)
# Outline: as §1
# [19] = system: RARb:RXRa (NR concentration 270 nM, RXRa partner concentration 90 nM)
# Outline: as §1
# [20] = system: PPARa:RXRa (NR concentration 270 nM, RXRa partner concentration 90 nM)
# Outline: as §1
Sequence,PBM binding z-score [1],PBM binding z-score [2],PBM binding z-score [3],PBM binding z-score [4],PBM binding z-score [5],PBM binding z-score [6],PBM binding z-score [7],PBM binding z-score [8],PBM binding z-score [9],PBM binding z-score [10],PBM binding z-score [11],PBM binding z-score [12],PBM binding z-score [13],PBM binding z-score [14],PBM binding z-score [15],PBM binding z-score [16],PBM binding z-score [17],PBM binding z-score [18],PBM binding z-score [19],PBM binding z-score [20]
CCTACTGGGCCAAAGGTCATTGACTCCAATGCTC,5.27,5.54,4.65,5.25,0.543,12.1,10.3,10.7,11.4,5.27,7.13,0.277,0.152,2.5,5.52,1.32,6.16,0.485,4.53,–
CCGAGTAGGTTACGCGGGGGCATTCAGTGCGAAT,3.18,6.77,1.34,6.01,–,2.36,3.3,1.11,2.24,4.28,4.82,–,–,1.38,5.72,7.61,3.67,0.0169,2.29,3.32
CCGACTGGGGCAAAGGTCACCATACTCAGTACGA,4.94,4.64,1.94,4.54,-0.206,–,10,12.4,11.1,5.43,6.94,0.0184,-0.117,4.04,5.34,0.429,–,1.73,4.73,–
GATACGGGGTCAGCTAGAGGCCAGAGTATGGAAA,7.6,5.46,-0.127,5.17,0.715,7.74,7.16,3.25,5.78,3.12,4.66,1.44,0.481,4.42,5.75,0.6,6.84,0.888,5.15,–
CGAACTAGTTCAAGGACAGTGAATCTCCGCACGC,0.282,0.229,-0.253,-0.107,-0.693,–,0.0328,-0.735,-0.0258,0.894,-0.296,-0.635,-0.503,0.151,0.352,0.308,0.402,-0.835,1.53,–
TCATATAGGTAAAAGGTCAAAGTCGGTGTGGTAA,6.77,6.41,4.99,5.78,2.43,–,10.5,10.9,12.4,5.65,6.93,2.69,3,5.82,5.94,2.41,–,4.73,4.88,–
CCGAGTAGGTTACCAGGGGGCATTCAGTGCGAAT,2.76,7.81,3.59,6.85,–,2.1,3.31,0.696,2.27,3.65,4.24,–,–,1.99,4.73,5.81,2.91,0.502,2.33,3.43
AAATGTAGGTTAAGGGTCATTCAGGTTGGTTCGC,5.31,4.71,3.07,4.53,1.39,11.7,9.63,10.5,10.8,8.02,8.07,2.18,2.05,3.58,5.32,2.61,5.42,2.02,3.7,–
TTACCAAGGTGAAAGGTCATTGATGCACGCCTTG,6.65,6.17,4.61,5.39,1.12,–,9.21,9.49,10.9,2.98,6.12,1.63,2.28,5.67,6.35,2.25,–,2.09,4.86,–
TAGCCTAGGTCATTGTGCCAGTATAGTACGCATC,4.04,3.2,1.08,2.51,0.948,2.89,2.79,0.475,2.19,2.37,3.23,-0.0725,0.703,0.97,1.47,0.0622,1.89,-0.0989,3.44,–
CAAACTAGGTCACAGGGGTCAAAGTCCGTGCGTA,7.54,6.48,5.12,6.61,1.67,–,8.74,7.69,9.17,8.38,9.12,4.98,3.18,3.99,6.9,8.47,8.18,1.96,5.46,–
TCGAGTAGGTTACGGGTGCATTCAGGGATGAAGA,0.435,0.756,-0.274,0.94,–,2.3,2.7,2.01,2.23,2.9,3.34,–,–,0.289,1.62,0.692,1.33,-0.909,0.994,2.22
TCGAGTAGGTTGCGGGGGCATTCAGGGATGAAGA,2.84,2.17,0.68,4.34,–,0.862,2.72,2.32,2.95,2.02,3.55,–,–,1.44,3.09,2.38,2.39,0.623,1.91,2.7
TGAATGAGGTTAAAGGTCAGGGAACGTGGCGTCG,7.23,6,2.34,5.35,1.05,–,9.95,12.2,12.1,3.7,6.46,1.94,1.25,5.36,–,1.01,–,3.29,5.08,–
CATCCAAGGTCAAAGGTCAGTGAAGAGATGACGG,8.63,7.28,5.11,7.03,3.15,11.1,9.75,8.73,10.8,4.07,6.54,2.71,3.63,5.52,7.36,2.53,–,3.93,–,–
CCGAGTAGGTTACGAGGGGGCATTAAGTGCGAAT,2.79,6.98,1.2,6.3,–,2.04,3.06,0.817,2.16,4.89,4.4,–,–,2.11,4.77,7.4,2.72,0.983,2.15,3.38

# Source: the supplement of paper PMC6555819
